This note sets out measurements from the supplement of paper PMC6522484.

± gives the standard deviation of the averaged measurements.

For assay [1], the system named is DLD1. The assay can be described thus: cell viability (CellTiter-Glo) relative to plate median (fraction of plate median); higher = more viable cells. The note with it: 5 µM; treatment time 24 h; reporter: 7TFP. The essentials: (§1)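 Library compounds were added at a final concentration of 5 µM for 24 h to colorectal cancer cells stably transduced with a lentiviral TCF/Wnt firefly luciferase reporter. Reported values are firefly luciferase or CellTiterGlo luminescence, normalised per well to the plate median. Each value averages two independent replicates.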
Background: In ATP-based viability assays light output follows the ATP content of the culture.

In the next assay the test system is HCT116. Described as above. The note with it: 5 µM; treatment time 24 h; reporter: TCF4/Wnt. In a few lines: as §1
Assay [2] relates to SW480. The assay is described as above. The conditions noted are these: 5 µM; treatment time 24 h; reporter: 7TFP. In a few lines: as §1
The subject of assay [3] is DLD1. The assay can be described thus: TCF/Wnt firefly luciferase reporter signal relative to plate median (fraction of plate median); higher = higher Wnt reporter signal. The note with it: 5 µM; treatment time 24 h; reporter: 7TFP. In a few lines:
as §1
Background: In a reporter assay the amount or activity of a reporter protein is the signal.

Assay [4] deals with SW480. The description is as above. The note with it: 5 µM; treatment time 24 h; reporter: 7TFP. The essentials: as §1

In the case of `C=C(C)[C@@H]1C[C@H](O)[C@]2(C(=O)O[C@@H]3O[C@H](CO[C@@H]4O[C@H](CO)[C@@H](O[C@@H]5O[C@@H](C)[C@H](O)[C@@H](O)[C@H]5O)[C@H](O)[C@H]4O)[C@@H](O)[C@H](O)[C@H]3O)CC[C@]3(C)[C@H](C[C@H]4OC(=O)C[C@@H](O)[C@]5(C)[C@@H]4[C@@]3(C)CC[C@H]5C(=C)C)[C@@H]12` [22alpha-hydroxychiisanoside (4)], the cell viability with DLD1 [1] came out at 0.87 ± 0.055; in the assay on HCT116, 0.878 ± 0.06; in the assay on SW480 [2] it was 0.937 ± 0.033. The “TCF/Wnt firefly luciferase reporter signal” value turned out to be 0.803 ± 0.0042 in the assay with DLD1 [3] and 0.951 ± 0.029 with SW480 [4].

Consider `Cc1ccc(C(=O)c2ccc(CC(=O)O)n2C)cc1`, for which the cell viability was found to be 0.981 ± 0.098 in the assay on DLD1 [1], 1.01 ± 0.023 in the assay on HCT116 and 1 ± 0.053 with SW480 [2]. Also, the “TCF/Wnt firefly luciferase reporter signal” value came out at 1.07 ± 0.05 with DLD1 [3] and 1.06 ± 0.064 in the assay on SW480 [4].

In the case of `O=C(O)c1ccccc1Nc1cccc(C(F)(F)F)c1`, the cell viability in the assay with DLD1 [1] is 0.967 ± 0.0099; in the assay on HCT116 it was 0.934 ± 0.042; with SW480 [2] it was 0.95 ± 0.011. For the same compound, the “TCF/Wnt firefly luciferase reporter signal” value is 0.96 ± 0.057 in the assay on DLD1 [3] and 1.07 ± 0.064 in the assay on SW480 [4].

Take `Nc1ncnc2c1ncn2[C@@H]1O[C@H](COP(=O)(O)O)[C@@H](O)[C@H]1O`: the cell viability in the assay with DLD1 [1] was 0.958 ± 0.025; with HCT116, 0.983 ± 0.081; with SW480 [2] it was 1.03 ± 0.059. The “TCF/Wnt firefly luciferase reporter signal” value in the assay with DLD1 [3] turned out to be 1.09; in the assay with SW480 [4], 0.974 ± 0.12.

Consider `CN1CCCN=C1/C=C/c1cccs1`, for which the values for the cell viability in the assay on DLD1 [1], with HCT116 and in the assay with SW480 [2] were 0.984 ± 0.022, 0.903 ± 0.093 and 1.05, respectively. The “TCF/Wnt firefly luciferase reporter signal” value in the assay on DLD1 [3] is 1.135 ± 0.0071; with SW480 [4], 0.994 ± 0.037.

Consider `COC(=O)CC[C@@H](C)[C@H]1CC[C@H]2[C@@H]3[C@H](O)C[C@@H]4C[C@H](O)CC[C@]4(C)[C@H]3C[C@H](O)[C@]12C`, for which the values for the cell viability in the assay with DLD1 [1], in the assay with HCT116 and with SW480 [2] were 0.98 ± 0.0099, 1.06 and 1.005 ± 0.0071, respectively. Moreover, the “TCF/Wnt firefly luciferase reporter signal” value came to 1.21 ± 0.014 in the assay with DLD1 [3] and 1.09 ± 0.092 in the assay on SW480 [4].

Take `COc1cc2c(cc1OC)-c1cc3ccc(OC)c(OC)c3c[n+]1CC2`: the cell viability in the assay on DLD1 [1] was 0.983 ± 0.067; with HCT116 it was 0.896 ± 0.16; in the assay on SW480 [2], 0.949 ± 0.054. Further, the results for the “TCF/Wnt firefly luciferase reporter signal” value in the assay with DLD1 [3] and in the assay with SW480 [4] were 1.105 ± 0.0071 and 1.01 ± 0.073, respectively.

For `CCCCCCOc1ccccc1C(N)=O`, the cell viability in the assay with DLD1 [1] is 0.9695 ± 0.0078; in the assay on HCT116, 0.954; with SW480 [2], 0.962 ± 0.041. Moreover, the “TCF/Wnt firefly luciferase reporter signal” value in the assay with DLD1 [3] was 1.09 ± 0.21; in the assay on SW480 [4], 1.11 ± 0.13.

`CCSC(=N)N`: the cell viability in the assay with DLD1 [1] was 0.954 ± 0.046; in the assay with HCT116, 0.948 ± 0.073; in the assay on SW480 [2], 0.9995 ± 0.00071. Also, the “TCF/Wnt firefly luciferase reporter signal” value in the assay on DLD1 [3] was determined as 0.99 ± 0.028; in the assay on SW480 [4], 0.963 ± 0.031.

On to `CCCC(=O)Nc1ncnc2c1ncn2[C@@H]1O[C@@H]2COP(=O)(O)O[C@H]2[C@H]1OC(=O)CCC`, for which the cell viability with DLD1 [1] is 0.945 ± 0.055; with HCT116, 0.957 ± 0.026; with SW480 [2], 0.987 ± 0.0071. Further, the “TCF/Wnt firefly luciferase reporter signal” value with DLD1 [3] was 1.11 ± 0.17; with SW480 [4] it was 1.09 ± 0.014.

In the case of `O=C(C1CCCCC1)N1CC(=O)N2CCc3ccccc3C2C1` (stereo not given), the cell viability with DLD1 [1] came out at 0.9955 ± 0.0064; with HCT116, 0.984 ± 0.037; in the assay on SW480 [2], 0.98 ± 0.042. Further, the “TCF/Wnt firefly luciferase reporter signal” value with DLD1 [3] was determined as 1.02 ± 0.034; with SW480 [4], 0.918 ± 0.12.

As to `Nc1[nH]cnc2ncnc1-2`, the cell viability in the assay with DLD1 [1] was 1.2; in the assay on HCT116 it was 1.1 ± 0.071; in the assay on SW480 [2], 1.82 ± 0.028. Besides, the “TCF/Wnt firefly luciferase reporter signal” value in the assay with DLD1 [3] came out at 0.981 ± 0.012; in the assay with SW480 [4] it was 1.65 ± 0.26.

`O=C1C(CC[S+]([O-])c2ccccc2)C(=O)N(c2ccccc2)N1c1ccccc1` (stereo not given): the values for the cell viability in the assay with DLD1 [1], with HCT116 and with SW480 [2] were 1.07 ± 0.028, 1.09 ± 0.064 and 1.035 ± 0.0071, respectively. Moreover, the “TCF/Wnt firefly luciferase reporter signal” value turned out to be 0.857 ± 0.079 in the assay on DLD1 [3] and 0.885 ± 0.089 with SW480 [4].

Regarding `O=c1c2cc(O)c(O)cc2oc2cc(O)c([C@@H]3O[C@H](CO)[C@@H](O)[C@H](O)[C@H]3O)c(O)c12`, the values for the cell viability in the assay on DLD1 [1], with HCT116 and in the assay with SW480 [2] were 1.09 ± 0.13, 1.045 ± 0.0071 and 1.05 ± 0.035, respectively. Moreover, the “TCF/Wnt firefly luciferase reporter signal” value came out at 0.988 ± 0.06 in the assay with DLD1 [3] and 0.957 ± 0.061 with SW480 [4].

`CCCCCCCCCCCCCCCC(=O)OC/C=C(C)/C=C/C=C(C)/C=C/C1=C(C)CCCC1(C)C`: the results for the cell viability with DLD1 [1], with HCT116 and in the assay on SW480 [2] were 0.986 ± 0.048, 1.07 ± 0.035 and 0.9965 ± 0.0021, respectively. Also, the “TCF/Wnt firefly luciferase reporter signal” value with DLD1 [3] is 0.885 ± 0.1; in the assay with SW480 [4], 1.01 ± 0.073.
